# Assay results from the supplement of paper PMC12632987.
# B1: GBRAPL2_63_7406 (protein)
# chain: SAVRRVLEALLRHAILDLDTAELLDEALETETDEEALYETLVEAILRIRPELTPEEAREVADKLIALAEQSEALLAEAVRDLTTLSKEEFLARLDALVAE
# B2: GBRAPL2_83_7414 (protein)
# chain: TTIELDLLLEVKLKGDEEEKEELLDLMVEAADRLRELGASAAVAIKEENGVLEVEVHVIAVGDEELVKKVEEKLKEAAEEIKKKFPKAEVKVEVLERKEL
# B3: GBRAPL2_63_7394 (protein)
# chain: SAARKVLEALLEHAIIDLETAERLEKALEEAKSEEELRKTLVEALLDMIPELTEEEAEELADMLIELAKKSEELLKEAILALQTLSKEEALAKLKALVAE
# B4: GBRAPL2_85_7420 (protein)
# chain: MEKITIVARTLEEAVEMAVDVVEALDPKGEIEVELIVLVPSSELEKAIAELPKAAEELKKKFQELAKKHPGLKINAEIEIFDSDTREFHPDVKKFTVEDK
# B5: GBRAPL2_83_7416 (protein)
# chain: MKKRVLITHEIEVKSEKVTKEEALDLAGDVAERLREKGIAAVVSVEEEDGVILVEIEALLEDSEEKIKIVEEEVEKLVKRLEELGAEVKLKTEREEEIVP
# B6: GBRAPL2_83_7417 (protein)
# chain: VKKLKVITHDIEIKSENITEEEALDMAGDVAAELRKHGIKTVVGVERENGVVKVELESIMEDNEEKEKLVHEEVEKLVEELKKKGAEVKVETEEEIVEVE
# B7: GBRAPL2_83_7413 (protein)
# chain: MTVRLALELTVTLEGDEEEKEALLDMMVETADELRKLGAAAVVAIEEEDGVLTIVLDVLVVGNKEQVEKVKKKLEEAAKEIKEKFPNAKVEVKVLEEEEL
# B8: GBRAPL2_63_7403 (protein)
# chain: SEVEKVLKAILEYATLDLDTAERIDKALESNLSEEELFEVLVETIKDINPELTDEEAEKIAELLIELAKQSEEKLKEAVRKLQTMENEEFIAYLEELVKE
# B9: GBRAPL2_63_7401 (protein)
# chain: SSVEKVLKTLLEYAVLDLDTAEKIDKALENNESDEELFKTLVEAIKDIRPDLTEEEAEEIAKLLIELAKKSEELLKEAVRKLDTMENEEFIKYLKELVEK
# B10: GBRAPL2_63_7404 (protein)
# chain: SSAEKVLKTLLEYATLDLDTAERLEEALESNASEEELREALVEAIKDIRPDLTEEEAERVADLLIELAKQSEELLKEAVRDLDTLENDEFLKRLEELVAA
# B11: GBRAPL2_85_7421 (protein)
# chain: TEKVTIVAHTLEEVVDMSVDVLEALEPKGTVEIEGIVAVPSSELEKALKELPKAAEELKKRLEELAKKRPGLTINAEIRIFNLDTKEFHPKVEKFTVKNE
# B12: GBRAPL2_83_7411 (protein)
# chain: MKIELDVELTVVIKGDEEEVEKIEDMMVETARELRKLGAAAVVATKEEDGVYTFVLDVLYVGDEEGAKKVIELLKESAEKIKKEFPEAKVTVKVVEKKVL
# B13: GBRAPL2_63_7398 (protein)
# chain: MLAKKVLEALLENAILPLDLAEELEKALETLKTEEELRETLVKAILELNPELTEEEAEEIVDLLIELAKKSEELLKEGVRALSTLDNETAKEYLKKLVAE
# B14: GBRAPL2_83_7415 (protein)
# chain: VERTVLITTEITVRHPDLTEEEALDLAGDVAARLREHGVKTVVGVEERDGVVHIVLESLTPDDPALRAAIDEEVDALVAELRARGAEVEVRREEEVVDVP
# B15: GBRAPL2_63_7405 (protein)
# chain: MTAKKVLEALLRHAILPLDTAERLDEALENEEDEEKLRETLVEAILDIRPELTPEEAEYVAEKLLALAEQSEERLAEAVRALTTLSKEEFLARLDELVAE
# B16: GBRAPL2_63_7407 (protein)
# chain: MTVRKVLEALLEHAILDLDTAERLEEALENETDEEELFETLVEAILDIRPELTPEEAREVAEKLVELAKQSEELLKEAVRALTTLSKEEFLAYLDELVAK
# B17: GBRAPL2_93_7422 (protein)
# chain: MKVKVTIIRLVNGEVVEEEEREVTVEEAKKLIEELLKEAVANGERVIIEIYDKDTGWTFGDYVENEEQAEKALKRAKEILDDLEKEGKEVEITITIEKKT
# B18: GBRAPL2_83_7410 (protein)
# chain: MEVLLELELTVTYKGNEEDKEKILDMLLEAQDKLRELGATAVVAEKLENGVYTFSLYAIYRGPREGAEKVRKTLEEFAEKIKKEFPEAKVEVKVLEEREL
# B19: GBRAPL2_63_7395 (protein)
# chain: SAAARVLRALLEHAIVDLETAERIEEALATEKSAEALRETLVAALLDMIPELTEEEARELAAALEALARRSPELLREALRALQTLSLEEARARLAALLAA
# B20: GBRAPL2_63_7396 (protein)
# chain: MIAKKVLEILLREAILDLETAEELEKALEEEKTEEELRKALVKAILDLNPDLTEEEAEEIVELLLELAKKSEELARKAVRALSTLDNEEAFAFIKKLVAE
# B21: GBRAPL2_63_7397 (protein)
# chain: MTAKKVLEIILREAILDLETAEKLEEALKNEKTEEALREALVEAILDMRPDLTEEEAEEIVDLLLELQKKSEELAREGVRALSTLDNEEALAYLKELVAK
# B22: GBRAPL2_83_7418 (protein)
# chain: VKTIRVITYDIEIKSENITEEEALDMAGDVAEELRKKGVKTVVGVEEENGVVHVTLEAIHEDDEELRKLIDEEVEKLVKELEAKGAEVKVKVEEELEEIE
# B23: GBRAPL2_63_7392 (protein)
# chain: SLLDKVLKLLSRLGPVPLDLAERFEELAEELSDEEELAKAIAEAVQEDNPHIDEERRKILEEAILKALTEDSEIAIKIASAIINGAPMEEIEKLLEELKK
# B24: GBRAPL2_54_7390 (protein)
# chain: LVEVELILIVSGELPEEEIERIEELLKEKTEELLKKHSDKIEKILRFEREREDGVVLISVELLVKEEYKEEVIDELIKIAEEIREESGVEIKSVIAESSD
# B25: GBRAPL2_63_7393 (protein)
# chain: STWARVLRLILEHATIDLETAERLEAALESNASDEELFATLVEALQDIRPELTPEQARDIAAKLARLAERSEALAAEAVRRLDTMSLEEFLAHLDALVAA
# B26: GBRAPL2_63_7400 (protein)
# chain: SAAKKALEALLEHAILDLETAERLEKALEEETDEEKLYEALVEAILDLNPEATREQAEEIADLLIELAKQSEAALKAAVRALSTVPLEEALAFLRAAVAA
# B27: GBRAPL2_63_7391 (protein)
# chain: SLADKTAALLSRLGAVPLELAEAWEAAAAALTDVAAFAEAAAAAAAAINPRIDAERQAILEEAIRRALTEDDPLAVEIVSAIINNEPDEEIRALWKKLLA
# B28: GBRAPL2_63_7402 (protein)
# chain: SAVERVLRTLLEHAVLDLDTAERLEKALESNLSDEELFKTLVEAIKDINPELTEEEAERVARLLIALAEQSEALLVEAVRQLSTLENEEFLALLEALVAA
# B29: GBRAPL2_85_7419 (protein)
# chain: MEKVTIVARSLAEAVDMAVDVVEALEPEGEIEVDLIVLVPSSELEAALAALPAAAAELKARLQELARRHPGLVVRAEVEIFDSDTREFHPDVRRFTVRDE
# B30: GBRAPL2_64_7409 (protein)
# chain: PKVHLAIAYEVEEREEDGKKVLVLDATVYVIKDGEITELEAKVVAEQLSETTWLVKLELKKPDGSVIKREEVVEAPWEDVETEMLELVDEAAREAVEEEE
# B31: GBRAPL2_63_7399 (protein)
# chain: SAAKKALEALLEHAILDLDTAERLDKALENEKDEEKLRKALVEAILDINPEATEEEAERMADLLLELAKKSEAALKEAVRALSTMDLPEALAFLEALVAA
# B32: GBRAPL2_64_7408 (protein)
# chain: AKVHLAIAYEFKESTENGKKVLKLEATVYVIEDGEITELEAEVTATQLSETTWEVKLVLRQPDGSVLERTEVVTVPYEDVETEMLDLILEAAREAVAARR
# Biological target: GABARAPL2, P60520
# Assay: median log2 fold change of GCK-ALFA target abundance (FLAG IP / Myc IP barcode read proportion) (log2 ratio); each designed protein is fused to an ALFA-tag nanobody in HEK293 cells to bring the named protein to FLAG-tagged glucokinase (GCK); Myc marks an untargeted standard; higher = target protein stabilised (more abundant)
# Settings: target protein: 3xFLAG-MCP-GCK-ALFA reporter; HEK293 landing pad (RPLP)
# Outline: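 The readout is target abundance, the per-binder median log2 ratio of FLAG to Myc barcode read proportions. It came from HEK293 landing-pad cells carrying a recombined ALFA-nanobody-fused binder library, induced with 2 μg mL^−1 doxycycline and transfected with a plasmid for a FLAG-tagged target and a Myc-tagged standard. After 48 h, lysates were immunoprecipitated with anti-FLAG and anti-Myc, and circular RNA barcodes were reverse transcribed, amplified and sequenced. Each barcode needed a proportion of at least 10^−7 in both replicates and each binder at least 3 barcodes per replicate, a pseudocount of 10^−6 was added, and the replicates were pooled.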
# Sequence of GABARAPL2, P60520 (P60520 whole entry, the tested form may be a part): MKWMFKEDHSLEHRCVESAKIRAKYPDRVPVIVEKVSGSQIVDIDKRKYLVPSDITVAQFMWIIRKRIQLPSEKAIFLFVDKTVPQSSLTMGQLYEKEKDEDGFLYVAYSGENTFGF
row,Binder,median log2 fold change
1,B1,-0.0969
2,B2,0.119
3,B3,0.071
4,B4,0.19
5,B5,0.184
6,B6,0.0338
7,B7,-0.417
8,B8,-0.012
9,B9,0.131
10,B10,0.0151
11,B11,0.266
12,B12,-0.364
13,B13,0.0619
14,B14,-0.00519
15,B15,-0.247
16,B16,0.0216

row,Binder,median log2 fold change
1,B17,0.15
2,B18,-0.0517
3,B19,0.00583
4,B20,0.0814
5,B21,0.0233
6,B22,0.388
7,B23,0.0699
8,B24,-0.0228
9,B25,0.216
10,B26,-0.0605
11,B27,0.206
12,B28,0.0388
13,B29,0.0842
14,B30,-0.0236
15,B31,-0.0717
16,B32,0.118
